Assay results taken from publication PMC9911399, “Two distinct binding modes provide the RNA-binding protein RbFox with extraordinary sequence specificity”.
Numbering of substitutions follows the chain as printed; changes in the protein carry UniProt numbers. In all, about 16,000 sequences were measured (“ka relative to ugcaugu”: median about 0.0091, highest 2% from about 0.032 on). The full list was thinned out, with the highest values kept by preference.

T1: RBFOX1 RRM (Homo sapiens, UniProt Q9NWB1 109-208)
T1 sequence: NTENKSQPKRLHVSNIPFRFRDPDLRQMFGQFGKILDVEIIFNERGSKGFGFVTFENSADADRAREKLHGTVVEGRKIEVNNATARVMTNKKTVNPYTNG

B1: CAUUGUG (DNA:RNA)
RNA: GGGAGACCGGAAUUCAGAUUGUCCCAUUGUGUUAAAUCCCGUCGUAGCCACCA
DNA 1: CAATCTGAATTCCGGTCTCCC
DNA 2: TGGTGGCTACGACGGGATT
B2: GGUCGAG (DNA:RNA)
RNA: B1 RNA with C25G, A26G, U28C, U30A
DNA 1: CAATCTGAATTCCGGTCTCCC
DNA 2: TGGTGGCTACGACGGGATT
B3: AGGUCCC (DNA:RNA)
RNA: B1 RNA with C25A, A26G, U27G, G29C, U30C, G31C
DNA 1: CAATCTGAATTCCGGTCTCCC
DNA 2: TGGTGGCTACGACGGGATT
B4: UGCUGUG (DNA:RNA)
RNA: B1 RNA with C25U, A26G, U27C
DNA 1: CAATCTGAATTCCGGTCTCCC
DNA 2: TGGTGGCTACGACGGGATT
B5: UGUUUGU (DNA:RNA)
RNA: B1 RNA with C25U, A26G, G29U, U30G, G31U
DNA 1: CAATCTGAATTCCGGTCTCCC
DNA 2: TGGTGGCTACGACGGGATT
B6: CUGUGUU (DNA:RNA)
RNA: B1 RNA with A26U, U27G, G31U
DNA 1: CAATCTGAATTCCGGTCTCCC
DNA 2: TGGTGGCTACGACGGGATT
B7: UGUGUUU (DNA:RNA)
RNA: B1 RNA with C25U, A26G, U28G, G29U, G31U
DNA 1: CAATCTGAATTCCGGTCTCCC
DNA 2: TGGTGGCTACGACGGGATT
B8: UGUGUUG (DNA:RNA)
RNA: B1 RNA with C25U, A26G, U28G, G29U
DNA 1: CAATCTGAATTCCGGTCTCCC
DNA 2: TGGTGGCTACGACGGGATT
B9: UGUUUUU (DNA:RNA)
RNA: B1 RNA with C25U, A26G, G29U, G31U
DNA 1: CAATCTGAATTCCGGTCTCCC
DNA 2: TGGTGGCTACGACGGGATT
B10: CCUGCUG (DNA:RNA)
RNA: B1 RNA with A26C, U28G, G29C
DNA 1: CAATCTGAATTCCGGTCTCCC
DNA 2: TGGTGGCTACGACGGGATT
B11: UGUUUGA (DNA:RNA)
RNA: B1 RNA with C25U, A26G, G29U, U30G, G31A
DNA 1: CAATCTGAATTCCGGTCTCCC
DNA 2: TGGTGGCTACGACGGGATT
B12: UGUGUGU (DNA:RNA)
RNA: B1 RNA with C25U, A26G, U28G, G29U, U30G, G31U
DNA 1: CAATCTGAATTCCGGTCTCCC
DNA 2: TGGTGGCTACGACGGGATT
B13: CGUUUGA (DNA:RNA)
RNA: B1 RNA with A26G, G29U, U30G, G31A
DNA 1: CAATCTGAATTCCGGTCTCCC
DNA 2: TGGTGGCTACGACGGGATT
B14: UGUUAAA (DNA:RNA)
RNA: B1 RNA with C25U, A26G, G29A, U30A, G31A
DNA 1: CAATCTGAATTCCGGTCTCCC
DNA 2: TGGTGGCTACGACGGGATT
B15: UGUCGUU (DNA:RNA)
RNA: B1 RNA with C25U, A26G, U28C, G31U
DNA 1: CAATCTGAATTCCGGTCTCCC
DNA 2: TGGTGGCTACGACGGGATT

Target: T1, RBFOX1 RRM
Experiment: EMSA; HiTS-Eq, 1 nM pool, 10 min; buffer printed only for the single-RNA assays: 10 mM Tris pH 7.5, 150 mM NaCl, 3.4 mM EDTA, 0.001% NP-40, 30 C
Settings: tags: His6 N-terminal (pET28a); label: 5' 32P
How it was run: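 These values rest on relative association constants, computed from read-count changes of each RNA species versus the control reaction and normalised to the cognate motif. Reads came from free RNA recovered by 8% native PAGE after purified RbFox RRM (wild type or mutant) at increasing concentrations was equilibrated for 10 min in 50 µL with 1 nM of a 5′-radiolabelled pool with 7 randomized nucleotides and DNA-annealed flanks.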

Binder	binding signal
B1	0.0157 KA relative to UGCAUGU
B2	0.0142 KA relative to UGCAUGU
B3	0.00339 KA relative to UGCAUGU
B4	0.0347 KA relative to UGCAUGU
B5	0.0434 KA relative to UGCAUGU
B6	0.0207 KA relative to UGCAUGU
B7	0.0186 KA relative to UGCAUGU
B8	0.0299 KA relative to UGCAUGU
B9	0.0221 KA relative to UGCAUGU
B10	0.0192 KA relative to UGCAUGU
B11	0.0341 KA relative to UGCAUGU
B12	0.0346 KA relative to UGCAUGU
B13	0.0182 KA relative to UGCAUGU
B14	0.0109 KA relative to UGCAUGU
B15	0.021 KA relative to UGCAUGU
